Assay [1] is described as follows: qHTS RealTime-Glo MT Cell Viability Assay in HepG2 cells - 8 hour (AID 1224873). Also: nearly all actives have a fitted effect of over 55% in size. Also: potency is read from the fitted curve at half-maximal effect. In short, it runs like this: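 Real-time viability: cells seeded at 600 per well together with NanoLuc and cell-permeant prosubstrate, compounds added after 5 h incubation. Luminescence tracked at 0, 8, 16, 24, 32 and 40 h of exposure.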
Assay [2] is described as follows: qHTS RealTime-Glo MT Cell Viability Assay in HEK293 cells - 40 hour (AID 1224874). Also: nearly all actives have a fitted effect of over 50% in size. Also: potency is read from the fitted curve at half-maximal effect. The settings on record: RealTime-Glo luminescence; max response: stronger effect = lower value. In short, it runs like this: (§1)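 HEK293 cells mixed with RealTime-Glo reagents (NanoLuc plus cell-permeant prosubstrate) at 600 cells/well, preincubated 5 h at 37 C/5% CO2, then given 23 nL compound in DMSO. Nonlytic luminescence from viable cells was read at 0, 8, 16, 24, 32 and 40 h.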

Assay [3] can be described thus: A CellTox Green Cytotoxicity Assay to monitor cytotoxicity in HEK293 cells - 24 hour (AID 1224875). Also: nearly all actives have a fitted effect of over 45% in size. Also: potency is read from the fitted curve at half-maximal effect. The gist of the method: (§2)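 HEK293 cells premixed with CellTox Green dye were seeded at 600 cells/well and left 5 h at 37 C/5% CO2 before pin transfer of 23 nL compound in DMSO. Fluorescence from dye bound to dead-cell DNA was read during 40 h treatment.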
The nature of assay [4]: A CellTox Green Cytotoxicity Assay to monitor cytotoxicity in HepG2 cells - 16 hour (AID 1224876). Also: nearly all actives have a fitted effect of over 45% in size. In short, it runs like this:
(§3)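 HepG2 cells were seeded together with the CellTox Green dye at 600 cells/well, left 5 h at 37 C/5% CO2, then given compounds in DMSO. Fluorescence from dye bound to dead-cell DNA was read repeatedly over 40 h of treatment at 37 C.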

Assay [5] is described as follows: A CellTox Green Cytotoxicity Assay to monitor cytotoxicity in HepG2 cells - 24 hour (AID 1224878). Also: nearly all actives have a fitted effect of over 45% in size. In short, it runs like this: as §3
A short description of assay [6]: A CellTox Green Cytotoxicity Assay to monitor cytotoxicity in HepG2 cells - 40 hour (AID 1224879). Also: nearly all actives have a fitted effect of over 40% in size. Also: potency is read from the fitted curve at half-maximal effect. The gist of the method: as §3
Assay [7] in a line: qHTS RealTime-Glo MT Cell Viability Assay in HEK293 cells - 0 hour (AID 1224880). Also: nearly all actives have a fitted effect of over 45% in size. Also: potency is read from the fitted curve at half-maximal effect. In short, it runs like this: as §1
Background: qHTS replaces the single test concentration by a dilution series.

A short description of assay [8]: A CellTox Green Cytotoxicity Assay to monitor cytotoxicity in HEK293 cells - 32 hour (AID 1224881). Also: nearly all actives have a fitted effect of over 40% in size. Also: potency is read from the fitted curve at half-maximal effect. In short, it runs like this:
as §2

Assay [9] is described as follows: A CellTox Green Cytotoxicity Assay to monitor cytotoxicity in HepG2 cells - 0 hour (AID 1224882). Also: nearly all actives have a fitted effect of over 35% in size. In short, it runs like this:
as §3

The nature of assay [10]: A CellTox Green Cytotoxicity Assay to monitor cytotoxicity in HepG2 cells - 32 hour (AID 1224883). Also: nearly all actives have a fitted effect of over 50% in size. Also: potency is read from the fitted curve at half-maximal effect. The gist of the method: as §3
The nature of assay [11]: A CellTox Green Cytotoxicity Assay to monitor cytotoxicity in HEK293 cells - 8 hour (AID 1224884). Also: nearly all actives have a fitted effect of over 35% in size. Also: potency is read from the fitted curve at half-maximal effect. In short, it runs like this:
as §2

The nature of assay [12]: qHTS RealTime-Glo MT Cell Viability Assay in HepG2 cells - 16 hour (AID 1224885). Also: nearly all actives have a fitted effect of over 50% in size. Also: potency is read from the fitted curve at half-maximal effect. In short, it runs like this: (§4)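 Cell number in HepG2 cultures estimated from NanoLuc luminescence generated by metabolic reduction of a prosubstrate by living cells. The homogeneous, nonlytic format allowed repeated reads at 0, 8, 16, 24, 32 and 40 h of compound exposure.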
Assay [13] is described as follows: qHTS RealTime-Glo MT Cell Viability Assay in HEK293 cells - 24 hour (AID 1224886). Also: nearly all actives have a fitted effect of over 50% in size. Also: potency is read from the fitted curve at half-maximal effect. In short, it runs like this: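 Homogeneous bioluminescent viability format in HEK293 cells (600 cells/well). Following 5 h at 37 C/5% CO2, 23 nL compound was pintooled; the signal was measured repeatedly during 40 h incubation.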
Assay [14] can be described thus: qHTS RealTime-Glo MT Cell Viability Assay in HEK293 cells - 8 hour (AID 1224887). Also: nearly all actives have a fitted effect of over 50% in size. Also: potency is read from the fitted curve at half-maximal effect. In short, it runs like this: as §1
A short description of assay [15]: A CellTox Green Cytotoxicity Assay to monitor cytotoxicity in HEK293 cells - 16 hour (AID 1224888). Also: nearly all actives have a fitted effect of over 35% in size. The gist of the method: as §2
The nature of assay [16]: A CellTox Green Cytotoxicity Assay to monitor cytotoxicity in HepG2 cells - 8 hour (AID 1224890). Also: nearly all actives have a fitted effect of over 45% in size. The gist of the method:
as §3

The nature of assay [17]: qHTS assay to identify small molecule antagonists of the estrogen receptor alpha (ER-alpha) signaling pathway using the BG1 cell line in the presence of 0.1 nM 17-beta-estradiol - cell viability counter screen (AID 1259241). Also: nearly all actives have a fitted effect of over 40% in size. Also: potency is read from the fitted curve at half-maximal effect. The gist of the method: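 In this screen, hormone-deprived VM7Luc4E2 cells were seeded at 4,000 per well, dosed with compound and 0.1 nM estradiol final, and incubated 22 hr at 37C and 5% CO2; fluorogenic live-cell protease signal reported viability.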

A short description of assay [18]: qHTS assay to identify small molecule antagonists of the androgen receptor (AR) signaling pathway using the MDA cell line in the presence of 0.5 nM R1881 - cell viability counter screen (AID 1259242). Also: nearly all actives have a fitted effect of over 45% in size. Also: potency is read from the fitted curve at half-maximal effect. The gist of the method: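 MDA-kb2 cells (human breast carcinoma, stably carrying MMTV-luciferase reporter) were exposed to compounds with 0.5 nM R1881 (final) for 16 hr at 37C, 0% CO2; viability then read as live-cell protease fluorescence (CellTiter-Fluor, 30 min) in the same wells.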

Assay [19] is described as follows: qHTS RealTime-Glo MT Cell Viability Assay in HepG2 cells - 32 hour (AID 1224877). Also: nearly all actives have a fitted effect of over 55% in size. Also: potency is read from the fitted curve at half-maximal effect. The gist of the method: as §4
Assay [20] in a line: qHTS RealTime-Glo MT Cell Viability Assay in HepG2 cells - 0 hour (AID 1224889). Also: nearly all actives have a fitted effect of over 50% in size. The gist of the method: as §4

The record followed here is PubChem BioAssay (Tox21).

Several values for one entry are separate records, joined by “and”; a condition that tells them apart may be missing. Equal entries are not always repeated. Records with an inconclusive call do not appear. The source holds several records for some structures; these can differ, active in one and inactive in another. Activity calls are given as the source filed them. Calls follow the shape of the dose curve; as a rule, active = well fitted curve in the direction sought with a large enough effect in the repeat runs; inconclusive = weak or mixed curves; inactive = no such curve, though single readings can be large; an effect the other way counts as inactive or inconclusive.
% is scaled to controls: 0 for no effect and ±100 for the full control effect.

For `O=C1c2c(O)ccc([N+](=O)[O-])c2C(=O)c2c([N+](=O)[O-])ccc(O)c21`, the Potency was 13.7 µM (active) in [1]; 24.3 µM (active) in assay [2]; 43.2 µM (active) in assay [7]; 24.3 µM (active) in assay [12]; 19.3 µM (active) in [13]; 7.69 µM (active) in assay [14]. The Potency in assay [17] is 30.4 µM (active); in assay [18] it was 27.1 µM (active). Further, the Potency entry in assay [3], in [4], in assay [5], in [6], in assay [8] and in assay [9] was “inactive” in each case. Besides, the Potency entry in [10], in assay [11], in assay [15] and in [16] was “inactive” in each case.
Take `CCOC(=O)CC(C)O` (stereo not given): the Potency result in [1], in assay [3], in [19], in assay [6], in [7] and in assay [8] was “inactive” in each case. For the same compound, the Potency entry in [9], in assay [10], in assay [11], in assay [12], in assay [13] and in [14] was “inactive” throughout. The Potency entry in [15], in assay [20], in assay [17] and in assay [18] was “inactive” in each case. In addition, in assay [2], the max response was 5.55% (inactive).
`COc1cccc(O)c1`: the Potency result in assay [1], in assay [3], in assay [4], in [19], in assay [6] and in assay [7] was “inactive” in each case. Further, the Potency result in [8], in assay [9], in assay [10], in assay [12], in assay [13] and in assay [14] was “inactive” each time. The Potency entry in [20], in assay [16], in assay [17] and in assay [18] was “inactive” throughout. Also, in assay [2], the max response was 11.4% (inactive).
As to `c1ccc2c(c1)CCC2`, the Potency entry in [1], in [3], in [19], in assay [5], in [7] and in [8] was “inactive” throughout. Besides, the Potency result in assay [10], in assay [11], in assay [12], in assay [13], in assay [14] and in [15] was “inactive” in each case. The Potency result in assay [20], in assay [16], in assay [17] and in [18] was “inactive” each time. For the same compound, the max response in assay [2] was 5.18% (inactive).
Consider `CC(=O)Nc1ccc(O)cc1`, for which the Potency entry in assay [1], in assay [3], in assay [19], in [5], in [6] and in assay [7] was “inactive” throughout. Further, the Potency entry in assay [8], in [9], in assay [10], in assay [11], in assay [12] and in assay [13] was “inactive” in each case. In addition, the Potency entry in [14], in [15], in assay [20], in assay [16], in assay [17] and in assay [18] was “inactive” each time. For the same compound, the max response in assay [2] is 7.7% (inactive) and -11.8% (inactive) and 15.1% (inactive).
Turning to `CC(C)(c1cc(Br)c(OCCO)c(Br)c1)c1cc(Br)c(OCCO)c(Br)c1`, the Potency result in [1], in [3], in assay [4], in [7], in [8] and in [9] was “inactive” in each case. The Potency result in assay [11], in assay [15], in assay [20] and in assay [17] was “inactive” throughout. Further, the Potency in [2] and in [13] was 12 µM (active) each time.
On to `C[C@@H]1CC[C@H]2C(C)(C)[C@H]3C[C@@]12CC[C@@]3(C)O`, for which the Potency entry in assay [1], in [19], in assay [7], in assay [9], in assay [12] and in assay [20] was “inactive” in each case. The Potency result in assay [16], in [17] and in assay [18] was “inactive” in each case. For the same compound, in [2], the max response is -18.5% (inactive). In addition, the Potency in assay [3] is 38.8 µM (active); in assay [6], 54.9 µM (active); in assay [8], 38.8 µM (active); in assay [10] it was 54.9 µM (active); in [11], 43.6 µM (active).
For `CC(C)(C)c1n[nH]c(=O)n(N)c1=O`, the Potency entry in [1], in assay [3], in [4], in assay [19], in assay [7] and in [8] was “inactive” throughout. Besides, the Potency result in [9], in [10], in assay [12], in assay [13], in assay [14] and in assay [15] was “inactive” each time. Besides, the Potency result in [20], in [16], in [17] and in [18] was “inactive” each time. Also, the max response in [2] was -0.732% (inactive).
For `CC1=C(/C=C/C(C)=C/C=C/C(C)=C/C(=O)Nc2ccc(O)cc2)C(C)(C)CCC1`, the Potency entry is “inactive and 23.9 µM (active)” in assay [1]; 893 nM (active) and 425 nM (active) in assay [2]; “inactive and 26.8 µM (active)” in assay [19]; 50.2 µM (active) and 23.9 µM (active) in assay [6]; 50.2 µM (active) and 26.8 µM (active) in [10]; “inactive and 26.8 µM (active)” in [12]. In addition, the Potency is 893 nM (active) and 338 nM (active) in assay [13]; 710 nM (active) and 239 nM (active) in assay [14]; 55.9 µM (active) and 11.9 µM (active) in assay [17]; 23.7 µM (active) in assay [18]. Also, the Potency entry in assay [3], in [4], in assay [7], in assay [8], in assay [9] and in [20] was “inactive” each time. The Potency result in assay [16] is “inactive”.
`O=CC1CC1`: the Potency result in [1], in [3], in assay [19], in assay [5], in [6] and in assay [7] was “inactive” throughout. For the same compound, the Potency result in assay [8], in assay [9], in assay [10], in assay [11], in assay [12] and in [13] was “inactive” each time. In addition, the Potency entry in [14], in [20], in assay [17] and in assay [18] was “inactive” throughout. In [2], the max response is 12% (inactive).
With `CCOCN(C(=O)CS(=O)(=O)O)c1c(C)cccc1CC`, the Potency result in assay [1], in [3], in assay [19], in assay [5], in assay [6] and in assay [7] was “inactive” in each case. Besides, the Potency result in assay [8], in [9], in [10], in assay [11], in assay [12] and in [13] was “inactive” in each case. The Potency entry in assay [14], in assay [15], in assay [20], in assay [16], in assay [17] and in assay [18] was “inactive” in each case. Moreover, the max response in assay [2] is 8.02% (inactive).
